Results: PubChem BioAssay AID1159580 (chemical genetic matrix, 2015)
Several values for one entry are separate records, joined by “and”; a condition that tells them apart may be missing. Equal entries are not always repeated. Among all 5,500 compounds or so, about 2,000 (36%) were called active. Inconclusive results (about 18%) are left out. Cut-off read from the data, not from the text of the source: active = normalized growth mostly below about 0.91 (no sharp cut-off); inconclusive = no clear call, values can overlap the other calls; inactive = mostly above about 0.92. Some of the results follow.

Assay: chemical genetic growth profiling, strain panel (AID 1159580);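 note: tested at 20 µM; growth read once vehicle control cultures reached saturation at 30 °C; 1 = growth at the plate median or of vehicle wells; lower values mean less growth of the strain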
Details: S. cerevisiae deletion strains, growth OD
[1] = locus YDR150W, strain NUM1, hits give low values
[2] = locus YNL153C, strain GIM3, hits give low values
[3] = locus YPL241C, strain CIN2, hits give low values
[4] = locus YAL013W, strain DEP1, hits give low values
[5] = locus YBR229C, strain ROT2, hits give low values
[6] = locus YDL101C, strain DUN1, hits give low values
[7] = locus YEL061C, strain CIN8, hits give low values
[8] = locus YGR078C, strain PAC10, hits give low values
[9] = locus YGR229C, strain SMI1, hits give low values
[10] = locus YHR030C, strain SLT2, hits give low values
[11] = locus YHR087W, strain rtc3, hits give low values
[12] = locus YJL187C, strain SWE1, hits give low values
[13] = locus YJR043C, strain POL32, hits give low values
[14] = locus YJR075W, strain HOC1, hits give low values
[15] = locus YLR039C, strain RIC1, hits give low values
[16] = locus YLR058C, strain SHM2 (second series), hits give low values
[17] = locus YLR085C, strain ARP6, hits give low values
[18] = locus YLR262C, strain YPT6, hits give low values
[19] = locus YML094W, strain GIM5, hits give low values
[20] = locus YMR219W, strain ESC1, hits give low values
[21] = locus YMR263W, strain SAP30, hits give low values
[22] = locus YNL298W, strain CLA4 (second series), hits give low values
[23] = locus YNL322C, strain KRE1, hits give low values
[24] = locus YNR030W, strain Alg12, hits give low values
[25] = locus YPL055C, strain LGE1, hits give low values
[26] = locus YPR135W, strain CTF4, hits give low values

Measured: normalized growth

Cc1ccc([N+](=O)[O-])cc1S(=O)(=O)N(C)C
inactive: locus YAL040C, strain CLN3, hits give low values 0.984 | locus YCL061C, strain MRC1 (second series), hits give low values 1 | [1] 1.03 | locus YDR363W, strain ESC2, hits give low values 0.972 | locus YER002W, strain NOP16, hits give low values 1 | [2] 0.846 | locus YNL175C, strain NOP13, hits give low values 0.996 | locus YNL197C, strain WHI3, hits give low values 0.926 | locus YNL224C, strain SQS1, hits give low values 0.979 | locus YOR083W, strain WHI5 (second series), hits give low values 0.955 | [3] 0.998

O=[N+]([O-])c1ccc2c(c1)NC(c1ccc([N+](=O)[O-])s1)O2 (centres undefined)
active: [4] 0.0563 | [5] 0.0525 | locus YCL061C, strain MRC1, hits give low values 0.0508 | [6] 0.0673 | locus YDL134C, strain PPH21, hits give low values 0.0453 | [1] 0.0493 | [7] 0.049 | locus YGR052W, strain FMP48, hits give low values 0.104 | [8] 0.0481 | [9] 0.0516 | [10] 0.0641 and 0.114 | locus YHR079C, strain IRE1, hits give low values 0.11 | locus YHR082C, strain KSP1, hits give low values 0.106 | [11] 0.0539 | locus YJL095W, strain BCK1, hits give low values 0.1 | [12] 0.0478 | [13] 0.0509 | locus YJR066W, strain TOR1, hits give low values 0.1 | [14] 0.0918 | locus YKL171W, strain NNK1, hits give low values 0.387 | locus YKL203C, strain TOR2, hits give low values 0.0984 | [15] 0.0606 | [16] 0.0478 | [17] 0.0638 | locus YLR113W, strain HOG1, hits give low values 0.187 | [18] 0.0626 | [19] 0.0601 | [20] 0.0484 | [21] 0.0575 | [2] 0.0476 | locus YNL183C, strain NPR1, hits give low values 0.108 | locus YNL207W, strain RIO2, hits give low values 0.107 | [22] 0.0735 | [23] 0.0534 | [24] 0.063 | locus YOR119C, strain RIO1, hits give low values 0.0996 | locus YOR231W, strain MKK1, hits give low values 0.101 | [25] 0.0657 | [3] 0.0629 | locus YPL256C, strain CLN2, hits give low values 0.17 | [26] 0.149

CN1c2ccccc2C(=O)NC1c1ccc([N+](=O)[O-])s1 (centres undefined)
inactive: [4] 1 | [5] 0.988 | [6] 1.02 | [1] 1 | [7] 0.967 | [8] 1.02 | [9] 0.989 | [10] 1 | [11] 0.991 | [12] 0.996 | [13] 1.01 | [14] 1.02 | [15] 1.02 | [16] 0.995 | [17] 1.03 | [18] 1.05 | [19] 0.989 | [20] 0.995 | [21] 1 | locus YMR307W, strain GAS1, hits give low values 1.01 | [2] 1.02 | [22] 1.01 | [23] 0.995 | [24] 0.988 | [25] 0.971 | [3] 1 | [26] 1.05
